# Most compounds without a hit are left out; they make up all but 2.9% or so of the library.
# ADAM17 inh – inhibits human ADAM17; P78536; recombinant ADAM17, EDANS/DABCYL FRET peptide cleavage; inhibition, % at 6.95 µM; 370,000 compounds, 0.83% hits; AID 720648;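 active = inhibition above the mean of compounds lying between control limits plus 3 SD, set per campaign, cut at about 8.5% in these data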;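 note: 0% = DMSO-only wells as the low control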
# ADAM10 inh – inhibits human ADAM10; O14672; recombinant ADAM10, EDANS/DABCYL FRET peptide cleavage, 3 h; inhibition, % at 7 µM; 370,000 compounds, 0.62% hits;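 active = inhibition above a per-campaign cutoff equal to the mean of compounds falling between control-based bounds plus 3 SD, cut at about 20% in these data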;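 note: 0% = DMSO wells while the 100% control is not disclosed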
# proKLK7 act – activators of human kallikrein-7 zymogen; P49862; purified proKLK7, EDANS-DABCYL substrate fluorescence; 100% is mature enzyme control, 0% vehicle; activation, % at 7 µM; 370,000 compounds, 0.9% hits;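 active = activation above the mean of all tested compounds plus 3 SD, computed per campaign excluding outliers beyond control limits, cut at about 13% in these data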
# PLCb3 inh – inhibitors of human phospholipase C beta3; Q01970; Purified PLC-beta3, fluorogenic substrate, fluorescence; inhibition, % at 12.2 µM; 370,000 compounds, 0.18% hits; AID 720704; in the data active = inhibition above about 11%;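 note: 0% = median of compound wells on plate and 100% = full blocker control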
# PLC-gamma1 inh – PLC-gamma1 (human) inhibition, primary screen. purified PLC-gamma1, fluorogenic substrate, fluorescence. inhibition, % at 12.2 µM. 370,000 compounds, 0.84% hits. AID 720700; in the data active = inhibition above about 9.5%
# Target sequence (P19174 whole entry, looked up): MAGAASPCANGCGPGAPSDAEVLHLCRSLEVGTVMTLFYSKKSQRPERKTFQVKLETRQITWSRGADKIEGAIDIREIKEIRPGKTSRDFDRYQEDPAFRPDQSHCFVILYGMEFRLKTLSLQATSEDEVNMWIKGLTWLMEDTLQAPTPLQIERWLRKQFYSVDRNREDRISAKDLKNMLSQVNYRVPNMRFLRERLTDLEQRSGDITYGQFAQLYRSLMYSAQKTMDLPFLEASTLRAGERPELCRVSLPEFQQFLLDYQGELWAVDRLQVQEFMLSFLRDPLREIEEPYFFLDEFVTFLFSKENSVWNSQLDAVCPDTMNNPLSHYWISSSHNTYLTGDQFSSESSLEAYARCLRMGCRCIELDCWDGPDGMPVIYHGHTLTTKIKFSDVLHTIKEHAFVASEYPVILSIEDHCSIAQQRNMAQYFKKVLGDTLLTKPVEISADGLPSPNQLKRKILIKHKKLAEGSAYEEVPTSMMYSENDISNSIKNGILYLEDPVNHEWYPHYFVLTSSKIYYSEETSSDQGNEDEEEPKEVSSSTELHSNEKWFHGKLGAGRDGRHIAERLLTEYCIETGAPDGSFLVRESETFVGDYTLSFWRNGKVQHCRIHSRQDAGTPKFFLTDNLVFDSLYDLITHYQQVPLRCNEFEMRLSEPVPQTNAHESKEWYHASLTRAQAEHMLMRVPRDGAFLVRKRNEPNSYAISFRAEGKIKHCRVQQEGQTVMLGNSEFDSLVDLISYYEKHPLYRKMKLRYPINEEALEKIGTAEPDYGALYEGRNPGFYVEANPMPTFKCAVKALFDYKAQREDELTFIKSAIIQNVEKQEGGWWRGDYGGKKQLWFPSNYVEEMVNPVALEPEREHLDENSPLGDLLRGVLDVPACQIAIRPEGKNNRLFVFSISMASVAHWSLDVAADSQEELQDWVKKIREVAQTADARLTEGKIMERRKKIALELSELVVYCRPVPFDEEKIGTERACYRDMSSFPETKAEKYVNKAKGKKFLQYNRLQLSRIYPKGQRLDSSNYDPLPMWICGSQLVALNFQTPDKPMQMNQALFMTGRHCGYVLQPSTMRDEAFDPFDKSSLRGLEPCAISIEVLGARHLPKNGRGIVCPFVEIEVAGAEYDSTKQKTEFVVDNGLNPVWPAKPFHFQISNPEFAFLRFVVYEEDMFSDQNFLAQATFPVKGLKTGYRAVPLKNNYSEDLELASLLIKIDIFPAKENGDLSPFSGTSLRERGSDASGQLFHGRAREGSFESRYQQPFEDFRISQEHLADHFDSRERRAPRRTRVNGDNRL
# * hit, by the source's call; i = inactive; nt = no result given.
SMILES,ADAM17 inh,ADAM10 inh,proKLK7 act,PLCb3 inh,PLC-gamma1 inh
CC(C)c1ccc(NC(=O)CCNS(=O)(=O)c2cccc3nonc23)cc1,2,10,0,8,14*
O=C(NCC(c1ccco1)N1CCN(c2ccccc2F)CC1)C(=O)NC1CCCCC1 (stereo not drawn),6,-1,0,2,9.5*
COC(=O)C1=C(C)N(Cc2ccccc2C(F)(F)F)C(=NCc2ccc3c(c2)OCO3)NC1c1ccccc1C(F)(F)F (stereo not drawn),6,5,0,11*,4
Cc1ccc(O)c(C(=O)c2cc(C#N)c(=O)n(-c3nccs3)c2)c1,-21,-52,17*,-165,-113
O=C(CSc1nnc(-c2ccc(F)cc2)o1)Nc1ccc(S(=O)(=O)N2CCCC2)cc1,7,9,0,5,5
CC1(Cc2c(Cl)cccc2Cl)C(=O)Nc2cc(-c3ccccc3Cl)ccc21 (stereo not drawn),1,-9,0,-2,1
CC(C)(C)OC(=O)NCC(=O)Oc1cc2oc(=O)cc(-c3ccccc3)c2cc1Cl,-69,-315,16*,i,i
O=C(O)C(=Cc1ccc([N+](=O)[O-])cc1)c1cccc(Cl)c1,2,-9,-1,-1,-5
CCSc1ccc([C@@H]2[C@@H]3C(=O)N(CC)C(=O)[C@@H]3[C@]3(C(=O)OC)CCCCN23)cc1,0,-7,0,-2,1
CC(C)NC(=O)N(C)C[C@H]1Oc2ccc(NC(=O)NC3CCCCC3)cc2C(=O)N([C@H](C)CO)C[C@@H]1C,4,-12,1,-2,4
O=C(CNc1cccc([N+](=O)[O-])c1)N1CCN(S(=O)(=O)c2ccc(Cl)cc2)CC1,4,3,1,12*,1
O=C(O)CCc1nc(-c2ccccc2)no1,1,8,0,6,3
Cc1cccc(Nc2nc(N)c([N+](=O)[O-])c(N3CCCC(C)C3)n2)c1 (stereo not drawn),9.0*,17,0,7,5
CCCCNC(=O)C[C@H]1C[C@@]2(C(=O)OC)C(=C[C@H](COCc3ccccc3)O[C@@H]2C)N(Cc2ccco2)C1=O,-5,-7,0,0,-2
O=C(OCc1ccccc1)N(CCCCN(CCCNCc1ccccc1)C(=O)OCc1ccccc1)CCCNCc1ccccc1,1,1,0,4,10.0*
O=C(NCC1CCCCC1)c1cccc(S(=O)(=O)N2CCCC2)c1,0,-2,0,-6,1
Cc1ccc(C(=O)NCCN2C3=NC[C@H](Cc4ccc(O)cc4)N3C[C@H]2Cc2ccc(O)cc2)cc1Br,0,8,0,7,10*
O=C1/C(=C/C=C/c2ccco2)SC(=S)N1NS(=O)(=O)c1ccccc1,-11,-21,0,-53,-9
CCCCNC(=O)c1nc(C2CCN(S(=O)(=O)c3ccc(S(C)(=O)=O)cc3)CC2)oc1-c1ccccc1,0,-2,1,3,3
Nc1nonc1C(=O)NCCNCc1ccccc1OCc1ccccc1F,-7,0,-1,-1,0
CCC(C(=O)Nc1ccc(C(=O)O)cc1NC(=O)C(CC)c1ccccc1)c1ccccc1 (stereo not drawn),-4,6,0,-4,-2
CC(=O)Nc1sc(C)c(C)c1C(=O)OCC(=O)NCc1ccc(Cl)cc1,3,4,-1,-4,12*
NC(=O)c1c(N)[nH]c(C(=O)c2ccccc2)c1-c1ccccc1C(F)(F)F,-7,-17,nt,-29,-15
Cc1ccccc1C(=O)NCCCCc1ccccc1,1,9,0,4,5
O=C(Nc1cccc(Cl)c1)Nc1cc(S(=O)(=O)N2CCCCC2)ccc1Cl,9.9*,22*,0,2,2
SMILES,ADAM17 inh,ADAM10 inh,proKLK7 act,PLCb3 inh,PLC-gamma1 inh
COC(=O)c1ccc(Cl)c(NC(=O)CN2CCN(C)CC2)c1,-4,-1,0,3,0
COC(=O)c1ccc(=O)c2nc3/c(=C/O)c(O)cc(=O)c3[nH]c12,6,0,-1,8,11*
Cc1ccc(C(=O)N[C@H](C(=O)OCc2nnc(-c3ccccc3)o2)C(C)C)cc1,-3,-6,0,-6,-1
S=C(NN=C(c1ccccc1)c1ccccn1)N(Cc1ccccn1)Cc1ccccn1,72*,78*,0,-10,-12
C[C@@H]1CN([C@@H](C)CO)C(=O)Cc2cc(NC(=O)Nc3ccc(F)cc3)ccc2O[C@@H]1CN(C)Cc1ccc(Cl)c(Cl)c1,13*,34*,0,3,2
CCC1(C(=O)O)NC(c2cc(OC)ccc2O)C2C(=O)N(Cc3ccccc3)C(=O)C21 (stereo not drawn),1,22*,-1,-3,-3
Oc1ccc(C[C@H]2CNC(=S)N2CC2CCCN2C[C@H](Cc2ccc(O)cc2)N2C[C@H](Cc3ccc(O)cc3)N(CC3CCCCC3)C2=S)cc1 (stereo partly drawn),7,22*,-1,0,0
CC(=O)Nc1ccc(C=NNc2ccc(S(=O)(=O)Nc3ccccc3C(=O)O)cc2[N+](=O)[O-])cc1,5,13,0,2,11*
Cn1cc(-c2csc(C(C)(O)c3cccc(F)c3)n2)cn1 (stereo not drawn),-6,-17,0,-3,10*
COC(=O)C(C(=O)OC)[C@@H]1C=C[C@H](C[N+](=O)[O-])N(C(C)=O)C1,-2,0,0,4,12*
CC(C)C[C@@H](CSc1ccccc1)N1CCN(C)CCC1=O,0,2,0,7,9.7*
CCN1CCN(C(CNS(=O)(=O)c2ccc(Cl)cc2)c2cccnc2)CC1 (stereo not drawn),-4,4,0,-6,12*
CCCc1nc2nc(C)c(NS(=O)(=O)c3ccc(C(C)(C)C)cc3)c(=O)n2[nH]1,-4,-5,0,-6,-1
O=C(NCCOC(=O)c1ccccc1C(=O)OCCNC(=O)c1cccnc1)c1cccnc1,4,6,1,12*,8
Cc1cccc(COCC(Cc2ccccc2)N2CCN(C(=O)c3ccc(Cl)c(Cl)c3)CCC2=O)c1 (stereo not drawn),6,28*,0,4,4
CN(CC(=O)Nc1ccc(Cl)c(C(F)(F)F)c1)C(=O)c1ccc(S(=O)(=O)N2CCOCC2)cc1,3,-3,0,-5,-2
CCSc1cc(N2CCCC2)nc(-c2ccc(C)cc2)n1,4,0,0,5,4
O=C(O)CS(=O)CC(=O)NCc1cccc(C(F)(F)F)c1 (stereo not drawn),-1,4,0,0,0
Cc1ccc(C2=NOC(C)(c3nnc(-c4ccc(Cl)cc4)o3)C2)cc1 (stereo not drawn),2,11,0,-2,0
Cc1cc(C(=O)NCc2csc(-c3ccccc3)n2)no1,-6,-22,0,-7,-3
CCCCn1c(SCC(N)=O)nc2ccc(N3CCOCC3)cc2c1=O,-81,-295,16*,i,i
COc1cccc(C(C#N)N2N=C(C)CC2(C)C)c1O (stereo not drawn),3,4,-1,-3,12*
CN(Cc1ccccc1F)c1cc2c(c3c1ccn3C)C1CCC2C1 (stereo not drawn),-4,-34,-1,-25,-13
COc1ccccc1NC(=O)COc1ccc(Br)cc1CNCCCN1CCOCC1,0,-5,0,5,0
